# Assay results reported in PubChem BioAssay AID2314 (National Center for Advancing Translational Sciences (NCATS), 2010).
# Out of some 300,000 compounds screened, about 37,000 (12%) were called active. Rule as the data show it: active = max response mostly above about 13% (no sharp cut-off); inactive = mostly below about 14%. The full list was thinned out, with actives kept by preference.
# Experiment: Cycloheximide Counterscreen for Small Molecule Inhibitors of Shiga Toxin; also: read at 38.3 µM for the half of the compounds with a filed dose; 0% is about no effect
# Settings: cell reporter, cycloheximide protein synthesis inhibition counterscreen; hits give high values
row,SMILES,max response
1,O=S(=O)(c1cccc(-c2nnc3n2CCCCC3)c1)N1CCOCC1,-0.622% (inactive)
2,O=C(NC1Cc2ccccc2C1)c1cc(COc2cccc(C(F)(F)F)c2)on1,-3.57% (inactive)
3,Cc1ccc(-c2nc3ccccc3[nH]2)cc1NC(=O)c1sc2ccccc2c1Cl,-0.874% (inactive)
4,O=C(CC1C(=O)NCCN1C(=O)c1ccc([N+](=O)[O-])cc1)Nc1cccc(Cl)c1 (stereo unspecified),5.86% (inactive)
5,CCN(CC)C(=O)CSc1nc2ccccc2o1,21.2% (active)
6,COC(=O)c1ccc(S(=O)(=O)N2CCc3ccccc3C2)cc1,-0.876% (inactive)
7,Cc1ccc(N2C(=O)CC(NCc3ccc4c(c3)OCO4)C2=O)cc1Cl (stereo unspecified),24% (active)
8,CCn1c(SCC(=O)Nc2nccs2)nnc1-c1ccco1,-4.57% (inactive)
9,COc1ccc(-n2c(O)c(C(C)=Nc3ccc4c(c3)CCC4)c(=O)[nH]c2=O)cc1,-1.73% (inactive)
10,O=C(NC(=S)Nc1ccc(NC(=O)c2cccs2)cc1)c1ccc([N+](=O)[O-])cc1,0.608% (inactive)
11,CCOP(=O)(OCC)C(Nc1cccc(C)c1)c1ccc(F)cc1 (stereo unspecified),-1.31% (inactive)
12,O=C(N/N=C/c1ccco1)c1csc2c1CCCC2,54.4% (active)
13,Cc1cc(NC(=O)[C@H](C)NC(=O)c2ccco2)ccc1Br,-2.49% (inactive)
14,Cc1nnc(NC(=O)/C=C/c2ccco2)s1,25.7% (active)
15,Cc1c(S(=O)(=O)N2CC(C)CC(C)C2)c(=O)n(C)c(=O)n1C (stereo unspecified),-2.35% (inactive)
16,CCN(CC)S(=O)(=O)c1ccc(Cl)c(C(=O)NCCN2CCOCC2)c1,-7.58% (inactive)
17,COc1ccc(C2C=C(c3ccc(Br)cc3)Nc3nc(NS(C)(=O)=O)nn32)cc1 (stereo unspecified),-3.16% (inactive)
18,Cc1cccc(C(=O)OC(C)CN2CCN(C)CC2)c1 (stereo unspecified),41.3% (active)
19,COc1ccc(C(=O)NCCn2nc(C)cc2C)cc1OC1CCN(C(C)=O)CC1,1.36% (inactive)

row,SMILES,max response
1,O=C(COc1ccc(Cl)cc1)NCc1nnc(SCC(=O)NCC2CCCO2)o1 (stereo unspecified),1.5% (inactive)
2,Cn1cnnc1SCc1nnc(-c2ccccc2Br)o1,24% (active)
3,Cc1nc(C)c(C(=O)Nc2cccc(C)c2C)o1,-2.15% (inactive)
4,Cc1ccc(N2C(=O)C3C4C=CC(CC4)C3C2=O)cc1Br (stereo unspecified),0.748% (inactive)
5,Cc1nc(Nc2ccccc2F)c2nnn(Cc3ccccc3Cl)c2n1,-1.8% (inactive)
6,CCN(CC)C(=O)Oc1ccc(Br)cc1C(=O)Nc1ccc(F)c(Cl)c1,11% (inactive)
7,C=CCn1c(SCC(=O)Nc2nc3ccccc3s2)nnc1-c1ccccc1O,6.55% (inactive)
8,CC(NC(=O)CCC(=O)N1CCN(S(=O)(=O)c2ccc(Cl)cc2)CC1)c1ccccc1 (stereo unspecified),4.89% (inactive)
9,COc1ccccc1N1CCC(N2CCN(CC(C)(C)C)C(CCO)C2)CC1 (stereo unspecified),1.35% (inactive)
10,COC(=O)C(C)n1cnc2c(nnn2-c2cccc(Cl)c2)c1=O (stereo unspecified),-1.58% (inactive)
11,Cc1cc(NC(=O)CSc2nc3ccccc3n2CC(C)C)no1,16.2% (inactive)
12,COc1cccc2sc(Nc3nc(C)c(C(C)=O)s3)nc12,16.2% (active)
13,CCOc1ccc(/C=N/OCC(=O)NCc2cccs2)cc1,-5.69% (inactive)
14,COC(=O)C(C)n1cnc2c(nnn2-c2ccc(F)cc2)c1=O (stereo unspecified),-2.37% (inactive)
15,Cc1cc(=O)n2nc(N3CCCC(C(=O)NCc4cccc(Cl)c4)C3)sc2n1 (stereo unspecified),-3.8% (inactive)
16,COc1ccccc1C(=O)N(Cc1ccc(C)o1)C1CCS(=O)(=O)C1 (stereo unspecified),1.49% (inactive)
17,Cc1no[n+]([O-])c1COc1ccccc1/C=C1\NC(=S)NC1=O,5.18% (inactive)
18,CCn1c(SCC(=O)NC2CC2)nnc1-c1ccncc1,5.06% (inactive)
19,O=C(NC1CCCC1)c1ccc(Br)s1,19.5% (active)

row,SMILES,max response
1,COC(=O)CN1C(=S)N(c2ccccc2)C(=O)C1CC(=O)Nc1ccc(Cl)cc1 (stereo unspecified),-2.88% (inactive)
2,CN(C)Cc1c(C(=O)N/N=C/c2ccccc2OCc2ccc(F)cc2)nnn1-c1nonc1N,-5.05% (inactive)
3,COc1ccc(S(=O)(=O)N2CCC(C(=O)N3CCCC3)CC2)cc1C,-13.9% (inactive)
4,COc1ccccc1-n1cnc2cc(C(=O)NCC3CCCO3)ccc21 (stereo unspecified),-2.15% (inactive)
5,S=C(Nc1ccc2c(c1)OCO2)N1CCCC1,25.6% (active)
6,COc1ccc(N2C(=O)NC(NS(=O)(=O)c3ccc(Cl)cc3)(C(F)(F)F)C2=O)cc1 (stereo unspecified),-5.1% (inactive)
7,CSc1ncccc1C(=O)NCc1ccccc1Cl,2.57% (inactive)
8,Cn1c(SCC(=O)N/N=C/c2ccc(O)c(O)c2)nc2ccccc21,-3.26% (inactive)
9,NC(=O)Nc1ccccc1C(=O)NCCc1ccccc1,63.4% (active)
10,O=C(N/N=C\c1ccc(-c2ccc(Cl)c(Cl)c2)o1)C(=O)N1CCCC1,-1.36% (inactive)
11,CN1C(=O)c2ccc(NC(=O)C3CCCCC3)cc2C1=O,1.88% (inactive)
12,Cc1nc(-c2ccccc2)sc1C(=O)/C=C/N(C)C,45.3% (active)
13,Cc1cccc(-c2c(NC(=O)c3ccco3)oc3ccc(Cl)cc3c2=O)c1,-1.7% (inactive)
14,O=C(NCc1cc(C(F)(F)F)cc(C(F)(F)F)c1)C1CC(c2cccc(F)c2)=NO1 (stereo unspecified),-1.65% (inactive)
15,NS(=O)(=O)c1ccc(CNC(=O)c2cccc(Oc3ccccc3)c2)cc1,1.56% (inactive)
16,Cc1c(-c2ccccc2)cn2c1-c1ccc(C)n1CC2,-3.8% (inactive)
17,O=C(CN1CCCCCC1)Nc1ccc(S(=O)(=O)N2CCCCC2)cc1,-2.88% (inactive)
18,CC(=O)Nc1cccc(C(=O)Nc2nc(C)cs2)c1,27.2% (active)
